Source: PubChem BioAssay (NCI)
This is part of a sample that, as a whole, favours compounds with a hit. Of some 83,000 tested, about 20% had one in any assay.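 Negative percent growth values reflect cell death: -40 means 40% of the cells present at the start died, and -100 means all died.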 Activity calls are given as the source filed them. How the source made its calls: active means growth percent below 10; inactive means the rest.

What follows are compounds tested on MDA-MB-468 breast (assay: NCI-60 one-dose screen, 48 h (100 = growth as untreated, 0 = no growth, -100 = all killed)). Conditions: 10 µM unless noted.
With O=S(=O)(OCCO)c1ccccc1 the growth was 97% (inactive).
For NCCCn1c2c(c3cc(-c4ccn[nH]4)ccc3c1=O)C(=O)c1ccccc1-2, the growth was 62.6% (inactive).
In the case of Clc1ccc([I+]c2ccc(Cl)cc2Cl)c(Cl)c1, the growth is reported as -37.9% (active).
For COc1ccc(/C=C/C(=O)NCCO)cc1, the growth was 101% (inactive).
For Cn1c([N+](=O)[O-])cnc1/C=C1\Oc2ccc(Cl)cc2C1=O, the growth was 7.19% (active).
